Measurements reported in PubChem BioAssay (NCATS).
Inconclusive results are not listed. The source made the active and inactive calls. The call rests on the fitted dose curve; in most records, active means well fitted inhibition curve with a large enough effect; inconclusive means small, poorly fitted or top-dose-only effect; inactive means flat fitted curve, though single readings scatter.

Columns and labels:
Experiment in all cases: qHTS profiling for inhibitors of Plasmodium falciparum proliferation (AID 504749); further: nearly all actives have a fitted effect of over 60% in size
Settings in all cases: P. falciparum in erythrocytes, SYBR Green DNA, 72 h; series mostly up to 28.7 µM
[1] = test system: FAB9
Summary of the method: (§1)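 Readout was DNA-dye fluorescence from lysed cultures, ex 485/em 535 nm. Parasitized red cells had grown 72 h with compound; data scaled between 0.29 uM artemisinin and DMSO wells and corrected using vehicle-only plates.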

[2] = test system: GB4
Summary of the method: as §1

[3] = test system: HB3
Summary of the method: as §1

[4] = test system: ICS
Summary of the method: as §1

[5] = test system: JCK
Summary of the method: as §1

[6] = test system: N140
Summary of the method: as §1

[7] = test system: P94_40
Summary of the method: as §1

[8] = test system: PAD
Summary of the method: as §1

[9] = test system: PC15
Summary of the method: as §1

[10] = test system: P93_24
Summary of the method: as §1

Measured: Potency
Potency means the concentration at half of the fitted maximal effect.

OC1C(O)C(O)C(O)C(O)C1O (centres undefined)
not listed: [10]
inactive: all other assays above

CCCCCCCCCCCCCC[N+](C)(C)Cc1ccccc1
active: [1] 5.62 µM | [2] 4.26 µM | [3] 8.91 µM | [4] 2.51 µM | [5] 11.2 µM | [6] 8.91 µM | [10] 7.94 µM | [7] 6.31 µM | [8] 11.2 µM | [9] 6.31 µM

CC(C)Cn1cnc2c1c(=O)n(C)c(=O)n2C
inactive: all assays above

CCCCCCCCNC(C)C(O)c1ccc(SC(C)C)cc1 (centres undefined)
active: [1] 1.41 µM | [2] 0.536 µM | [3] 0.891 µM | [4] 0.0891 µM | [5] 3.16 µM | [10] 0.891 µM | [7] 0.447 µM | [8] 0.398 µM | [9] 0.355 µM

COP(=O)(OC)OC(c1ccc(Cl)cc1)P(=O)(OC)OC (centres undefined)
inactive: all assays above

O=C(O)C(Cc1cc(I)c(O)c(I)c1)c1ccccc1 (centres undefined)
inactive: all assays above

Cn1c(=O)c2[nH]c(Br)nc2n(C)c1=O
not listed: [7]
inactive: all other assays above

O=C(O)c1ccc(S(=O)(=O)N(Cl)Cl)cc1
inactive: all assays above

NC(=S)N/N=C/c1cccnc1
inactive: all assays above

O=C(O)C1(C(=O)O)CCC1.[NH2-].[NH2-].[Pt+2]
active: [3] 10 µM
not listed: [4]
inactive: all other assays above

CCCCNC(=O)NS(=O)(=O)c1ccc(N)cc1
inactive: all assays above

CCNC(=O)NCc1cccc(Cl)c1
not listed: [4]
inactive: all other assays above

CCOC(=O)c1ccc(N)cc1
inactive: all assays above

Cc1nc(-c2ccc(Cl)cc2)oc1COC(C)(C)C(=O)O
inactive: all assays above

CCOc1ccc(NC(C)=O)cc1
inactive: all assays above

CN(C)CCN1C(=O)c2ccccc2N(C)c2ccccc21
active: [2] 9.53 µM
not listed: [6] | [7] | [10]
inactive: all other assays above

CC(=O)Nc1ncc([N+](=O)[O-])s1
inactive: all assays above

OCCOCCN1CCN(C2=Nc3ccccc3Sc3ccccc32)CC1
not listed: [4]
inactive: all other assays above

CC(=O)Nc1ccc(CC(=O)O)cc1
inactive: all assays above

COc1ccc(CN(CCN(C)C)c2ncccn2)cc1
active: [2] 9.53 µM | [10] 7.94 µM
inactive: all other assays above

Cc1cc(-c2ccccc2)nnc1NCCN1CCOCC1
not listed: [4] | [8] | [9]
inactive: all other assays above

CC(=O)NCCCCCC(=O)O
inactive: all assays above

FC(F)(F)C(F)(F)C(F)(F)C(F)(F)C(F)(F)C(F)(F)C(F)(F)C(F)(F)Br
inactive: all assays above

NC(N)=NCc1cccc(I)c1
not listed: [4]
inactive: all other assays above

CCCCC(CC)COC(=O)c1ccc(N(C)C)cc1 (centres undefined)
inactive: all assays above

CCCCN=C(N)N=C(N)N
inactive: all assays above

CCOC(=O)C(C#N)=C(c1ccccc1)c1ccccc1
inactive: all assays above

Cc1c(-c2ccccc2)oc2c(C(=O)OCCN3CCCCC3)cccc2c1=O
inactive: all assays above

O=C(CN1CCN(Cc2ccc3c(c2)OCO3)CC1)N1c2ccccc2Sc2ccccc21
inactive: [1] | [5]
active: [2] 12 µM | [4] 10 µM | [10] 8.91 µM | [7] 8.91 µM | [8] 12.6 µM
